In PubChem BioAssay one finds composite z-score and z-score data, which are given here for five compounds.

Calls of active or inactive are those of the source.

For test [1], the system named is Plasmodium falciparum Sir2 (PF13_0152, Sir2A). The experiment in a line: Plasmodium falciparum Sir2A binding compounds – biochemical, small-molecule microarray, 635 nm fluorescence, primary screen (AID 1098).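 Also: score merges spot fluorescence intensity with its signal-to-noise ratio.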 As to conditions: fluorescence 635 nm, higher = more signal.
Test [2] in a line: probe aDKK1 binding to arrayed compounds – biochemical, biotinylated probe, 635/667 nm fluorescence, primary screen (AID 1099).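 Also: score merges 667nm spot fluorescence with signal to noise across triplicate slides.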 As to conditions: small-molecule microarray, higher = more signal.
The nature of test [3]: probe aCHRDL2 binding to arrayed compounds – biochemical, biotinylated probe, 635/667 nm fluorescence, primary screen (AID 1100). As to conditions: small-molecule microarray, higher = more signal.
The nature of test [4]: change in splice reporter luminescence, either direction, cell-based, HEK293, spliceosome inhibition project, primary screen (AID 1101).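 Also: HEK293 cells carrying a splicing-competent luciferase reporter gene; test concentration not given here.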 As to conditions: HEK293 splicing luciferase reporter, 24 h, higher = more signal, called active from +8 up or from −8 down. In general terms: A reporter such as luciferase makes a cellular process visible.
Test [5] concerns the target Fibroblast growth factor 10 (Homo sapiens) (UniProt O15520). Put plainly: compounds binding fibroblast growth factor 10 – biochemical, small-molecule microarray, 635 nm fluorescence, primary screen (AID 1102). To be noted: FGF10 binding, fluorescence 635 nm, higher = more signal.
Test [6] concerns glycogen synthase kinase-3 (GSK3A per assay name; protocol says GSK3B). Put plainly: compounds binding glycogen synthase kinase-3 – biochemical, small-molecule microarray, 635 nm fluorescence, GSK3A, primary screen (AID 1103). Also: the record names both GSK3A and GSK3B. As to conditions: fluorescence 635 nm, higher = more signal.
The target in test [7] is Epidermal growth factor receptor (Homo sapiens) (UniProt P00533). The experiment in a line: compounds binding epidermal growth factor receptor – biochemical, small-molecule microarray, 635 nm fluorescence, primary screen (AID 1104).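 Also: score merges 667 nm emission intensity with spot signal to noise over triplicate slides.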 As to conditions: EGFR binding, higher = more signal.
Chain of Epidermal growth factor receptor (Homo sapiens) (P00533 whole entry, looked up): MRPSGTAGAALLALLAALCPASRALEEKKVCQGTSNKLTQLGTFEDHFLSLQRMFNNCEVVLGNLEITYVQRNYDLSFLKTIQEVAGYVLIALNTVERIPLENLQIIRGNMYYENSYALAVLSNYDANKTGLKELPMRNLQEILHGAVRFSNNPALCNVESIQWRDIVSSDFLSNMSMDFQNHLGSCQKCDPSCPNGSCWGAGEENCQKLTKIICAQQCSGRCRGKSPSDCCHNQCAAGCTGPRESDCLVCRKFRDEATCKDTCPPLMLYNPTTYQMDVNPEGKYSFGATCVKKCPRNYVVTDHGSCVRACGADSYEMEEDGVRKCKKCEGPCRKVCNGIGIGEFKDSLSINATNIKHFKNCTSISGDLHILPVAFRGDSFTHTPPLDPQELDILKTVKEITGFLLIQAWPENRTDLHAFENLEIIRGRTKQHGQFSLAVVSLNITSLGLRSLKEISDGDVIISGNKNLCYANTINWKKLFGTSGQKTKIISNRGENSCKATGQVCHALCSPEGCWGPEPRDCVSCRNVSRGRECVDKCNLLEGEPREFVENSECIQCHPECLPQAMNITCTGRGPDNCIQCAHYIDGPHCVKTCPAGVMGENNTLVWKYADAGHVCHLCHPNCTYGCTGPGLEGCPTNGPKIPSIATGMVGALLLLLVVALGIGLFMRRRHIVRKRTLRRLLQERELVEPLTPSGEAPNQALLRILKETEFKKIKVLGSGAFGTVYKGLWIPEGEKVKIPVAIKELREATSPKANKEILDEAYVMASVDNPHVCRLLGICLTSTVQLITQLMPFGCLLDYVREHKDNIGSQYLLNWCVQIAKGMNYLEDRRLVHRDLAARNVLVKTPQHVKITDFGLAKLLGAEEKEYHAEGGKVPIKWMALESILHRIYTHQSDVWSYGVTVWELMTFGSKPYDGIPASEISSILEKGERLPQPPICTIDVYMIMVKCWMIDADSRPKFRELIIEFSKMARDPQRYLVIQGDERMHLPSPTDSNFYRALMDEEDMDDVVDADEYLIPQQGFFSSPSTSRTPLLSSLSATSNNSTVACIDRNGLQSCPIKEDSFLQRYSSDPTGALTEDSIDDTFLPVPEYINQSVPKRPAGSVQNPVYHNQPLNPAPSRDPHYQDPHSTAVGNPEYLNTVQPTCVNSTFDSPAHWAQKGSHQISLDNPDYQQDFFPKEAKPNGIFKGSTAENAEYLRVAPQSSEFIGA
Test [8] addresses Follistatin-related protein 3 (Homo sapiens) (UniProt O95633). The experiment in a line: compounds binding follistatin-related protein 3 – biochemical, small-molecule microarray, 635 nm fluorescence, primary screen (AID 1105).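 Also: score merges emission near 667 nm and signal to noise per printed spot across three slides.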 To be noted: FSTL3 binding, higher = more signal.
The target in test [9] is Dickkopf-related protein 1 (Homo sapiens) (UniProt O94907). Put plainly: small molecules binding DKK1 protein – biochemical, small-molecule microarray, 635 nm fluorescence scan, primary screen (AID 1106).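 Also: score merges emission near 667 nm with signal to noise over three replicate slides.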 To be noted: higher = more signal.
Chain of Dickkopf-related protein 1 (Homo sapiens) (O94907 whole entry, looked up): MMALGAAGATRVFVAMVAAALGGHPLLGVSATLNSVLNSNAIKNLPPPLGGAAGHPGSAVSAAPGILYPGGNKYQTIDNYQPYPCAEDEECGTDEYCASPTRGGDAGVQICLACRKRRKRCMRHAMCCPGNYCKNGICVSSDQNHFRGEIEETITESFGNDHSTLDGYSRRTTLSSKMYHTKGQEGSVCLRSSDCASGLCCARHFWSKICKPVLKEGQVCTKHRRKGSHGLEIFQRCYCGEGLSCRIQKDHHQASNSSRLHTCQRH
The test system of test [10] is Inhibin beta A chain (activin A). The experiment in a line: small molecules binding activin A – biochemical, small-molecule microarray, 635 nm fluorescence scan, primary screen (AID 1107).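 Also: mouse activin A protein probed at 4.33 µg/mL on printed slides; score merges bound-protein fluorescence near 667 nm with spot signal-to-noise.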 To be noted: INHBA, higher = more signal.
The test system of test [11] is Human papillomavirus type 1a protein E7 (residues 44-93). The experiment in a line: small molecules binding HPV E7 44-93 – biochemical, small-molecule microarray, residues 44-93, 635 nm fluorescence, primary screen (AID 1108).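 Also: E7 fragment applied at 1 µg/mL in TBST for 1 h at 4 C; score combines spot fluorescence with its signal to noise ratio.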 As to conditions: fluorescence 635 nm, higher = more signal.
Test [12] can be described thus: hepatitis C replication reporter changes, two-sided – Huh7 cells, luciferase reporter, HCV replication inhibitor project, primary screen (AID 1109).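 Also: huh7 hepatoma cells harbouring a luciferase neomycin HCV replicon reporter; luciferase luminescence as measure of HCV replicon replication; test concentration not given here.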 As to conditions: Huh7 HCV replicon luciferase reporter, 48 h; higher = more signal.
In test [13] the target is Left-right determination factor 2 (Homo sapiens) (UniProt O00292). Put plainly: small molecules binding LEFTY2 protein – biochemical, small-molecule microarray, 635 nm fluorescence scan, primary screen (AID 1110). As to conditions: higher = more signal.
Chain of Left-right determination factor 2 (Homo sapiens) (O00292 whole entry, looked up): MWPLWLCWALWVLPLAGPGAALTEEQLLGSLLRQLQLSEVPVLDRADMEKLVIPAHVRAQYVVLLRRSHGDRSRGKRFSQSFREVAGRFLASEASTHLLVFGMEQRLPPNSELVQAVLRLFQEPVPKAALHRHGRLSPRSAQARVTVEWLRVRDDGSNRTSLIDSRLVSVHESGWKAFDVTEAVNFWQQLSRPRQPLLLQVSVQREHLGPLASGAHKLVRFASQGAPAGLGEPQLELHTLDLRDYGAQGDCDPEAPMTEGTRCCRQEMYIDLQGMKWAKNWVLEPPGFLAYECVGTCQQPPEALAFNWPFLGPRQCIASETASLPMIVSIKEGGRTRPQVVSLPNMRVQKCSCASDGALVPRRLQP
For test [14], the target named is Calmodulin-1 (Homo sapiens) (UniProt P0DP23). Put plainly: small molecules binding calmodulin-1 with EGTA – biochemical, small-molecule microarray, Cy5-labelled CALM1, profiling panel (AID 1111).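 Also: labelled calmodulin applied in Tris saline Tween buffer holding calcium plus EGTA and DTT.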 To be noted: Cy5-CALM1 binding fluorescence, higher = more signal.
Test [15] has the same target. Put plainly: small molecules binding Ca-loaded calmodulin-1 – biochemical, small-molecule microarray, Cy5-labelled CALM1, plus calcium, artefact control for SMM control-protein annotation, profiling panel (AID 1112).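 Also: score merges spot fluorescence with signal to noise from triplicate slides.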 As to conditions: Cy5-CALM1 binding fluorescence, higher = more signal.
Test [16] can be described thus: probe aWnt5a binding to arrayed compounds – biochemical, biotinylated probe, 635/667 nm fluorescence, primary screen (AID 1113).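 Also: score merges 667 nm fluorescence intensity with signal-to-noise per printed feature.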 To be noted: small-molecule microarray, higher = more signal.
The nature of test [17]: probe aShh binding to arrayed compounds – biochemical, biotinylated probe, 635/667 nm fluorescence, primary screen (AID 1114).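 Also: probe is biotin-labelled aShh protein from a stem cell growth factor screen; measures binding of labelled protein to compounds printed on the slide; score merges feature fluorescence at 667 nm with signal-to-noise.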 As to conditions: small-molecule microarray, higher = more signal.
Test [18] is described as follows: probe aNog binding to arrayed compounds – biochemical, biotinylated probe, 635/667 nm fluorescence, primary screen (AID 1115).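 Also: probe is biotinylated aNog protein used at 0.15 µg/mL for 1 h at 4 C; z-score combines 667 nm fluorescence of each spot with its signal to noise.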 To be noted: small-molecule microarray, higher = more signal.
The target of test [19] is Torsin-1A-interacting protein 1 (Homo sapiens) (UniProt Q5JTV8). The experiment in a line: compound microarray binding of lysate hLAP1 – cell lysate, small-molecule microarray, COS7 lysate, 635/667 nm fluorescence, primary screen (AID 1116). As to conditions: 635 nm fluorescence, higher = more signal.
Chain of Torsin-1A-interacting protein 1 (Homo sapiens) (Q5JTV8 whole entry, looked up): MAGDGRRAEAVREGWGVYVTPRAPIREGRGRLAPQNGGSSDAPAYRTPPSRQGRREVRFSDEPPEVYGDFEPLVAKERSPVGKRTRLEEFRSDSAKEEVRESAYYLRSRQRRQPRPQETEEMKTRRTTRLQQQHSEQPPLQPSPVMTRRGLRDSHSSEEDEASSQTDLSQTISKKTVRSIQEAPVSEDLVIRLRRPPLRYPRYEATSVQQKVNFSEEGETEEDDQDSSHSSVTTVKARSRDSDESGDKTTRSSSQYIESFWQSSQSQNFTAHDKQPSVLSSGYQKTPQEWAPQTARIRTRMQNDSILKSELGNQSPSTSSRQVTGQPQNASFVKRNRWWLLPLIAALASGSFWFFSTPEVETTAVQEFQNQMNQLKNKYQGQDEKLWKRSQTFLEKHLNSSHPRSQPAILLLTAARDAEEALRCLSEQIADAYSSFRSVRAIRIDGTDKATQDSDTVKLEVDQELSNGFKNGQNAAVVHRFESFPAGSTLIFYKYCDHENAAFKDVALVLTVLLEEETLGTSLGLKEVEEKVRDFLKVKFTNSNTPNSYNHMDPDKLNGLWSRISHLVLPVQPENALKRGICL
Test [20] addresses Alpha-bungarotoxin (Bungarus multicinctus) (UniProt P60615). Put plainly: compounds binding labelled alpha-BTX control protein – biochemical, small-molecule microarray, Alexa647 label, 635/667 nm fluorescence, artefact control for SMM control protein annotation, profiling panel (AID 1117). To be noted: alpha-BTX-A647 binding fluorescence, higher = more signal.

Chain of Follistatin-related protein 3 (Homo sapiens) (O95633 whole entry, looked up): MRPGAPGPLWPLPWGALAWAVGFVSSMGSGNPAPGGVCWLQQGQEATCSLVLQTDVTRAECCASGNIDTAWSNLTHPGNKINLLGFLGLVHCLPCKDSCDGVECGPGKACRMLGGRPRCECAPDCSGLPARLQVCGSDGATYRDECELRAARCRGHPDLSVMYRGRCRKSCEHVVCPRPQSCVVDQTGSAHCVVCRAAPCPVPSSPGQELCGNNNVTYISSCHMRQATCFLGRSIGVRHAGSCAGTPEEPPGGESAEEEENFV
Chain of Fibroblast growth factor 10 (Homo sapiens) (O15520 whole entry, looked up): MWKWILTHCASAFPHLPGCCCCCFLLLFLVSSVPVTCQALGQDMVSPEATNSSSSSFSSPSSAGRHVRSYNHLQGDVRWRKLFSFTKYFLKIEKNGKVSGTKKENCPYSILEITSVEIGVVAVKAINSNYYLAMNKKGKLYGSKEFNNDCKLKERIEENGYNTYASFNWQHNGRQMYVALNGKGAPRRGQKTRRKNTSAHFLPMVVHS
Chain of Alpha-bungarotoxin (Bungarus multicinctus) (P60615 whole entry, looked up): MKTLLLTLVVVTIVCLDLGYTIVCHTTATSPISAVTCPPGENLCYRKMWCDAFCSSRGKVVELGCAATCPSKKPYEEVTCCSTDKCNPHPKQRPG

As for `CO[C@@H]1COC(=O)[C@H](C)NC(=O)[C@@H](C)COC(=O)CCC[C@H]1C`, the composite z-score in [1] is 0.957; in [2] it was -0.122; in test [3], -0.554; in test [5], 0.721; in [6] it was 0.115; in [7], 0.429. Further, the composite z-score in test [8] is 1.11; in [9], 0.705; in test [10] it was -0.0431; in test [11], 0.379; in test [13], 0.753; in test [14] it was -0.485. Besides, the composite z-score in [15] was -0.704; in test [16], -0.101; in test [17], -0.138; in test [18], -0.169; in test [19], 0.268; in test [20], -0.0916. The z-score was 0.494 (inactive) in [4] and -1.33 in test [12].

`COCCOC(=O)N1C(=O)[C@@]2(c3cc(C#CCNC(N)=O)ccc31)[C@H](c1ccccc1OCCO)N1[C@H](c3ccccc3)[C@H](c3ccccc3)OC(=O)[C@H]1[C@@H]2C(=O)N1CCN(c2ncccn2)CC1`: the composite z-score was determined as 1.61 in [1]; 0.376 in test [2]; 0.702 in [3]; 1.15 in test [5]; 0.375 in test [6]; 0.315 in test [7]. Further, the composite z-score in test [8] is 0.623; in test [9], 0.0239; in [10], 1.35; in test [11] it was 0.648; in test [13], 0.377; in [14], 0.821. For the same compound, the composite z-score was 0.749 in [15]; 0.0326 in test [16]; -0.108 in test [17]; -0.105 in test [18]; 1.01 in test [19]; 2.14 in test [20]. In addition, the z-score was -0.099 (inactive) in [4] and -0.672 in test [12].

For `CCCNC(=O)OC[C@H]1O[C@H](CCON=CC[C@@H]2C=C[C@H](OC(C)=O)[C@@H](COC(C)=O)O2)C=C[C@@H]1Oc1ccc(OC)cc1`, the composite z-score in test [1] was 0.46; in test [2] it was -0.0927; in test [3] it was -0.412; in [5] it was 0.817; in test [6], 0.524; in [7] it was 0.492. Besides, the composite z-score is 0.759 in [8]; 0.537 in [9]; 0.434 in [10]; 0.791 in test [11]; 0.667 in [13]; -0.625 in [14]. For the same compound, the composite z-score in test [15] was -0.867; in test [16], -0.0718; in test [17], -0.442; in [18], -0.267; in test [19] it was 0.444; in test [20] it was 0.945. In addition, the z-score was 0.599 (inactive) in test [4] and 0.0229 in test [12].

Regarding `O[C@@H](Cc1ccccc1)[C@H]1C2C=CCCC(c3ccccc3)=C2CN1Cc1cccc(Cl)c1` (stereo not given in full), the composite z-score is 0.0167 in [1]; -0.0232 in test [2]; 0.7 in [3]; 0.653 in test [5]; 0.913 in test [6]; 0.21 in test [7]. Besides, the composite z-score in test [8] is 0.847; in test [9], 0.473; in test [10], 0.264; in test [11], 0.921; in [13], 0.286; in test [14], -0.118. The composite z-score in test [15] was -0.264; in [16], -0.157; in [17], -0.0243; in test [18], 0.14; in test [19], 0.464; in test [20] it was 0.475. Also, the z-score was -0.205 (inactive) in test [4] and -2.27 in test [12].

On to `CC(=O)OC[C@H]1O[C@H](CCON=C(C)CCC(=O)OC[C@H]2O[C@H](C#Cc3ccccc3)C=C[C@@H]2Oc2ccc(C)cc2)C=C[C@@H]1OC(C)=O`, for which the composite z-score in [1] is 0.825; in [2] it was -0.304; in [3], -0.632; in test [5] it was 0.167; in test [6] it was -0.219; in test [7], 0.259. In addition, the composite z-score was 0.521 in test [8]; 0.495 in test [9]; 0.659 in test [10]; -0.187 in test [11]; 0.977 in test [13]; -0.367 in [14]. Further, the composite z-score in [15] is -0.5; in [16] it was -0.131; in [17], -0.138; in test [18], -0.423; in test [19], 0.245; in [20], 1.24. Also, the z-score in [4] was -0.35 (inactive); in test [12] it was -0.0572.
